Gli-Sufu antag: Gli-Sufu pathway antagonists, primary screen, luciferase luminescence, Sufu-KO-LIGHT cells, uHTS. Sufu-KO-LIGHT fibroblasts, Gli luciferase reporter luminescence. inhibition, % at 5 µM. 340,000 tested, 0.74% active. AID 588413, 2011;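 active means inhibition above about 55%, limit read from the data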
aDG glyco act: activators of alpha-DG glycosylation, primary screen, uHTS, Pro5-aDG cells, AlphaScreen; alpha-DG glycosylation AlphaScreen (IIH6); 0% Pro5, 100% B10-LARGE cell signal; activation, % at 10 µM; 360,000 tested, 0.22% active;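 active means activation of at least 8% versus controls, or a plate z-score of at least 8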;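 further: Pro5 are CHO cells carrying HIG-tagged alpha-DG that lacks glycosylation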
HIV Env fusion: inhibitors of HIV-1 Env-driven cell-cell fusion, primary screen, HeLa-JRFL effector, CEM21 target cells, luciferase; inhibition, % at 12.3 µM; 360,000 tested, 1.1% active; AID 651610, 2012;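 active means mean replicate inhibition score of at least 50 and every replicate individually at or above 50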
NR2F2 inh: NR2F2 transcriptional activity inhibitors, primary screen, cell-based, luciferase reporter, HEK293T, luminescence; AID 686940, 2013; HEK293T NGFI-A luciferase reporter; 370,000 tested, 0.7% active; COUP transcription factor 2 (Homo sapiens), P24468; inhibition, % at 8.6 µM;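 active means inhibition above a per-plate cutoff, mean inhibition of test wells between control levels plus 3 SD, cut at about 38% in these data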;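 further: cells cotransfected with COUP-TFII expression vector driving the NGFI-A reporter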
GalR3 antag: GalR3 antagonists in HEK293 cells, primary screen, cell-based, fluorescence readout. Galanin receptor type 3 (Homo sapiens), O60755. HEK293 GalR3-CNG cAMP membrane potential fluorescence; galR3 body fused to GalR1 C-terminus. inhibition, % at 3 µM. 360,000 tested, 0.44% active. AID 651719, 2012;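 active means inhibition above the screen-wide average plus 3 SD, cut at about 13% in these data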;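 further: forskolin and galanin both at EC90 stimulate the cells; cAMP rise reported by CNG channel membrane potential dye signal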
Target sequence (O60755 1-299 limits assumed): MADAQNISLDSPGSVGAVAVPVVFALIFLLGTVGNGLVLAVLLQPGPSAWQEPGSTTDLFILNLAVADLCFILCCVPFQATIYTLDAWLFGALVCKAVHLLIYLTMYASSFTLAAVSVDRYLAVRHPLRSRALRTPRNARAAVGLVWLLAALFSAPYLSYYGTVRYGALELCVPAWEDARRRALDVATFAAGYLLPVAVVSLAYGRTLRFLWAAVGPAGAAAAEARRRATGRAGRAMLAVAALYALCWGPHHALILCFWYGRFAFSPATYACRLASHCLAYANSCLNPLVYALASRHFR
Gal4-VP16 ctr: Gal4-VP16 luciferase reporter inhibitors, counter-screen for COUP-TFII antagonist project, cell-based, luminescence, HEK293; shares compounds with NR2F2 inh; 2,500 tested, 25% active; inhibition, % at 8.5 µM; AID 687007, 2013; in the data active means inhibition above about 13%
NR2F2 inh conf: NR2F2 transcriptional activity inhibitors, confirmation, cell-based, luciferase reporter, HEK293, triplicate. shares compounds with NR2F2 inh. HEK293 NGFI-A luciferase reporter, luminescence. inhibition, % at 8.5 µM. 2,500 tested, 45% active;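 active means mean inhibition over three repeats above a set limit taken from the earlier primary screen, cut at about 38% in these data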
Hits are given with their value. A selection: hits, their analogues and other compounds. The true share with any hit is near 2.1%.

For COc1ccc(/C=C/c2cc(-c3ccc(C)cc3)o[n+]2C)cc1 the results were Gli-Sufu antag 87.4, aDG glyco act inactive, HIV Env fusion 134.2, NR2F2 inh 67.3, GalR3 antag inactive, Gal4-VP16 ctr 37.0 and NR2F2 inh conf 65.7.
Cc1c2c(nc3ccccc13)CCC(C)C2 (configuration not stated) was read as Gli-Sufu antag inactive, aDG glyco act inactive, HIV Env fusion inactive, NR2F2 inh inactive and GalR3 antag inactive.
For C[C@H](CO)N1C[C@H](C)[C@@H](CN(C)C(=O)C2CCCCC2)Oc2ncc(-c3cccc(F)c3)cc2C1=O the results were HIV Env fusion inactive.
`C[C@H](CO)N1C[C@H](C)[C@H](CN(C)C(=O)C2CC2)Oc2cc(/C=C/c3ccccc3)ccc2S1(=O)=O` gave HIV Env fusion inactive.
CC(C)(C)c1ccc(C(=O)NC(=S)Nc2nc3c(s2)CCCC3)cc1 was read as Gli-Sufu antag inactive, aDG glyco act inactive, HIV Env fusion inactive, NR2F2 inh 48.9, GalR3 antag inactive, Gal4-VP16 ctr inactive and NR2F2 inh conf inactive.
CCNC(=O)C[C@H]1CC[C@H]2[C@@H](COc3ccc(NC(=O)Nc4ccccc4C)cc3C(=O)N2C)O1 was read as HIV Env fusion inactive.
Screening COCCCN=C1NN=C(c2cc(C)n(Cc3ccco3)c2C)CS1 returned Gli-Sufu antag inactive, aDG glyco act inactive, HIV Env fusion inactive, NR2F2 inh inactive and GalR3 antag inactive.
Screening C[C@@H]1CN([C@@H](C)CO)C(=O)c2cc(NS(=O)(=O)c3cccs3)ccc2O[C@@H](C)CCCCO[C@@H]1CN(C)C(=O)Nc1ccccc1 returned HIV Env fusion inactive.
COc1ccc(NC(=O)N(C)C[C@@H]2OCCCC[C@H](C)Oc3ccc(NS(C)(=O)=O)cc3C(=O)N([C@H](C)CO)C[C@@H]2C)cc1 was read as HIV Env fusion inactive.
CC1CC(C)C[N+](=C2C=C(N3CCCC3)CC(C)(C)C2)C1 (configuration not stated) was read as Gli-Sufu antag 86.0, aDG glyco act inactive, HIV Env fusion inactive, NR2F2 inh 62.3, GalR3 antag 28.5, Gal4-VP16 ctr 15.1 and NR2F2 inh conf 59.0.
Screening COCCn1c(C)cc(C(=O)COC(=O)c2cccc(O)c2)c1C returned Gli-Sufu antag inactive, aDG glyco act inactive, HIV Env fusion inactive, NR2F2 inh 72, GalR3 antag inactive, Gal4-VP16 ctr 64 and NR2F2 inh conf 87.
For C=C1CC(c2ccc(-c3ccccc3)cc2)OC1=O (configuration not stated) the results were HIV Env fusion inactive.
Screening CN(C)c1ccc(CCc2ccc(N)cc2)cc1 returned Gli-Sufu antag inactive, aDG glyco act inactive, HIV Env fusion inactive, NR2F2 inh 58.6, GalR3 antag inactive, Gal4-VP16 ctr 39.5 and NR2F2 inh conf inactive.
Screening Cc1cc(C(=O)COc2cccnc2[N+](=O)[O-])c(C)n1-c1ccccc1F returned Gli-Sufu antag inactive, aDG glyco act inactive, HIV Env fusion inactive, NR2F2 inh 48, GalR3 antag inactive, Gal4-VP16 ctr inactive and NR2F2 inh conf inactive.
`COc1ccc(NC(=O)Nc2ccc3c(c2)C(=O)N([C@H](C)CO)C[C@H](C)[C@H](CN(C)C(=O)Nc2ccccc2)O3)cc1` gave HIV Env fusion inactive.
Screening CCc1ccc(-c2nc(CSCC(=O)N3CCN(c4ccccn4)CC3)c(C)o2)cc1 returned Gli-Sufu antag inactive, aDG glyco act inactive, HIV Env fusion 85.6, NR2F2 inh 51.6, GalR3 antag inactive, Gal4-VP16 ctr inactive and NR2F2 inh conf inactive.
Screening CCOC(=O)N1CCC(NC(=O)C2CCCN(Cc3nc(-c4ccc(CC)cc4)oc3C)C2)CC1 (configuration not stated) returned Gli-Sufu antag inactive, aDG glyco act inactive, HIV Env fusion inactive, NR2F2 inh 54, GalR3 antag inactive, Gal4-VP16 ctr inactive and NR2F2 inh conf 45.
Screening CCC(C)[C@@H](CN(N=O)[C@@H](Cc1ccccc1)CN(C)N=O)N(CCc1ccccc1)N=O (some centres not stated) returned Gli-Sufu antag inactive and aDG glyco act inactive.
`COc1ccccc1N1CCN(C(=O)C2CCCN(S(=O)(=O)c3ccc4c(c3)CCCN4C(C)=O)C2)CC1` (configuration not stated) gave Gli-Sufu antag inactive, aDG glyco act inactive, HIV Env fusion inactive, NR2F2 inh 44, GalR3 antag inactive, Gal4-VP16 ctr inactive and NR2F2 inh conf inactive.
Screening CCOCc1nc(N)nc(N)c1-c1cccc(Cl)c1 returned aDG glyco act inactive, HIV Env fusion inactive, NR2F2 inh 57, GalR3 antag inactive, Gal4-VP16 ctr inactive and NR2F2 inh conf inactive.
`Cc1ccc(S(=O)(=O)n2ccc3c(OCCOCCNCc4ccc(F)cc4)cccc32)cc1` gave Gli-Sufu antag inactive, aDG glyco act inactive, HIV Env fusion inactive, NR2F2 inh 43.0, GalR3 antag inactive, Gal4-VP16 ctr inactive and NR2F2 inh conf inactive.
Cc1nc(SCC(=O)N2CCCCCC2)c2c(=O)n(C)c(=O)n(CC(C)C)c2n1 was read as Gli-Sufu antag inactive, aDG glyco act inactive, HIV Env fusion inactive, NR2F2 inh 42, GalR3 antag inactive, Gal4-VP16 ctr inactive and NR2F2 inh conf inactive.
Screening Cc1c(CCC(=O)NCCCC(=O)O)c(=O)oc2cc3oc4c(c3cc12)CCCC4 returned Gli-Sufu antag inactive, aDG glyco act inactive, HIV Env fusion inactive, NR2F2 inh 48.6, GalR3 antag inactive, Gal4-VP16 ctr 35.4 and NR2F2 inh conf inactive.
Screening Cc1cc2cc3c(cc2nc1SCC(=O)N1CCCC1)OCCO3 returned Gli-Sufu antag inactive, aDG glyco act inactive, HIV Env fusion inactive, NR2F2 inh inactive and GalR3 antag inactive.
For CCCCCCC(=O)N(O)C1CC(=O)N(c2ccc(F)cc2)C1=O (configuration not stated) the results were Gli-Sufu antag inactive, aDG glyco act inactive, HIV Env fusion inactive, NR2F2 inh 38.1, GalR3 antag inactive, Gal4-VP16 ctr inactive and NR2F2 inh conf 44.4.
`O=C(OCCC12CC3CC(CC(C3)C1)C2)c1ccc(NCc2cc(O)ccc2O)cc1` gave Gli-Sufu antag 82.2, aDG glyco act inactive, HIV Env fusion inactive, NR2F2 inh 89.8, GalR3 antag inactive, Gal4-VP16 ctr 78.2 and NR2F2 inh conf 101.0.

From PubChem
